DSG3 Ab inh: human desmoglein-3 autoantibody binding inhibition; P32926; DSG3-coupled beads, scFv-anti-DSG3-GFP binding, flow cytometry; stronger effect = lower value; binding (percent of control), % at 10 µM; 0.48% of 310,000 active; AID 588358;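 active = binding more than 3 SD below its plate's average and above zero; inconclusive = below that plate limit but binding exactly zero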;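 also: hits lower antibody fragment binding to DSG3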
MEP2 TOR yeast: alters MEP2-GFP fluorescence in TOR pathway yeast screen | S. cerevisiae MEP2-GFP strain, flow cytometry GFP, 3 h; 100% = DMSO control level | GFP response vs DMSO, % at 10 µM | 0.51% of 330,000 active | AID 2016;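 active = GFP response versus DMSO above a set limit, roughly screen mean plus 3 SD, cut at about 180% in these data; inconclusive = fewer than 70 cells counted for a yeast strain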;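 also: median GFP fluorescence of the barcode-gated MEP2-GFP cells per well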
CIT2-GFP yeast: yeast TOR pathway CIT2-GFP modulation. S. cerevisiae CIT2-GFP strain, flow cytometry, 3 h; 100 means same as DMSO wells. GFP response vs DMSO, % at 10 µM. 0.065% of 320,000 active. AID 2029;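 active = GFP response relative to DMSO above a set limit, near the screen mean plus 3 SD, cut at about 150% in these data; inconclusive = Fewer than 70 cells measured for a yeast strain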;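 also: ratio of well median GFP fluorescence to mean of DMSO wells on the plate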
AGP1 TOR yeast: modulators of TOR pathway AGP1-GFP in S. cerevisiae. S. cerevisiae AGP1-GFP multiplex flow cytometry, 3 h; GFP as percent of DMSO wells. GFP response vs DMSO, % at 10 µM. 0.02% of 320,000 active;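 active = GFP response relative to DMSO above a set limit, near screen average plus 3 SD, cut at about 150% in these data; inconclusive = fewer than 70 cells counted for the yeast strain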;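 also: median GFP channel fluorescence of the gated AGP1 strain per well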
RPL19A-GFP yeast: modulators of TOR pathway RPL19A-GFP in S. cerevisiae; S. cerevisiae RPL19A-GFP strain, flow cytometry, 3 h; stronger effect = lower value; percent response vs DMSO, % at 10 µM; 0.3% of 330,000 active; AID 2025;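 active = percent response vs DMSO below 50%; inconclusive = fewer than 70 events counted for the yeast strain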;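 also: median channel GFP fluorescence of the barcoded RPL19A-GFP strain; ratio of sample median GFP to plate DMSO average so 100% = DMSO; lower means less RPL19A-GFP as with rapamycin TOR inhibition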
LAP4-GFP MLPCN: yeast TOR pathway LAP4-GFP modulation; 0.34% of 320,000 active; S. cerevisiae LAP4-GFP multiplex, flow cytometry GFP, 3 h; median GFP as percent of DMSO wells; GFP response vs DMSO, % at 10 µM;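 active = GFP response vs DMSO above a set limit, about the screen mean plus 3 SD, cut at about 150% in these data; inconclusive = under 70 cell events counted for the yeast strain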
* marks the source's active call; other numbers are inactive results; [ ] = another dose, or the depositor's remark. This is a sample that favours compounds with a hit; in the whole collection about 1.2% have one here.

Screening Cc1ccc(NC(=O)COC(=O)c2c[nH]c3ccccc23)cc1C returned DSG3 Ab inh 96, MEP2 TOR yeast 98, CIT2-GFP yeast 90, AGP1 TOR yeast 103, RPL19A-GFP yeast 104 and LAP4-GFP MLPCN 107.
`C#CC[N+]1(CC#Cc2ccccc2)CCOCC1` gave DSG3 Ab inh 107, MEP2 TOR yeast 194*[may fluoresce violet], CIT2-GFP yeast inconclusive, AGP1 TOR yeast inconclusive, RPL19A-GFP yeast 38*[may fluoresce violet] and LAP4-GFP MLPCN 99.
For C=C(C)C(=O)Nc1cccc(C2=NOC3(C2)C[C@@H](C(N)=O)N(C(=O)c2cc([N+](=O)[O-])cc([N+](=O)[O-])c2)C3)c1 (some centres not stated) the results were DSG3 Ab inh 104, MEP2 TOR yeast 101, CIT2-GFP yeast 108, AGP1 TOR yeast 105, RPL19A-GFP yeast 99 and LAP4-GFP MLPCN 97.
COc1cc(/C=C/C(=O)O)ccc1O was read as DSG3 Ab inh 99, MEP2 TOR yeast 96, CIT2-GFP yeast 92, AGP1 TOR yeast 89, RPL19A-GFP yeast 89 and LAP4-GFP MLPCN 90.
Screening COc1ccc(C(CNC(=O)Cc2c(F)cccc2Cl)N2CCCCC2)cc1 (configuration not stated) returned DSG3 Ab inh 112, MEP2 TOR yeast 299*[may fluoresce violet], CIT2-GFP yeast inconclusive, AGP1 TOR yeast 19, RPL19A-GFP yeast 96 and LAP4-GFP MLPCN 76.
`N#Cc1ccc(Cl)cc1NC(=O)COC(=O)c1cccc(S(=O)(=O)N2CCOCC2)c1` gave DSG3 Ab inh inconclusive, MEP2 TOR yeast 102, CIT2-GFP yeast 93, AGP1 TOR yeast 102, RPL19A-GFP yeast 99 and LAP4-GFP MLPCN 101.
Screening COc1ccc(S(=O)(=O)N2CCCCC2)cc1NC(=O)CCNC(=O)c1ccc(Cl)cc1 returned DSG3 Ab inh 50*, MEP2 TOR yeast 105, CIT2-GFP yeast 113, AGP1 TOR yeast 106, RPL19A-GFP yeast 101 and LAP4-GFP MLPCN 94.
CC(C)N=C(Nc1ccccc1)c1cccnc1 was read as MEP2 TOR yeast 177*[may fluoresce violet], CIT2-GFP yeast inconclusive, AGP1 TOR yeast 22, RPL19A-GFP yeast 34*[may fluoresce violet] and LAP4-GFP MLPCN 90.
`COc1ccc(OC)c(NC(=O)NNC(=O)CCCOc2ccc(Cl)cc2C)c1` gave DSG3 Ab inh 94, MEP2 TOR yeast 93, CIT2-GFP yeast 102, AGP1 TOR yeast 102, RPL19A-GFP yeast 94 and LAP4-GFP MLPCN 101.
`COCC(C)NC(=O)Cc1ccc(F)cc1` (configuration not stated) gave MEP2 TOR yeast 99, CIT2-GFP yeast 91, AGP1 TOR yeast 95, RPL19A-GFP yeast 95 and LAP4-GFP MLPCN 93.
`Cc1ccsc1C(=O)NNC(=O)COc1ccccc1Cl` gave DSG3 Ab inh -0.8*, MEP2 TOR yeast 98, CIT2-GFP yeast 97, AGP1 TOR yeast 96, RPL19A-GFP yeast 98 and LAP4-GFP MLPCN 107.
CCCCCC(=O)N1C[C@H](O)[C@@H](n2cc(C3CC3)nn2)C[C@@H]1c1ccc(Cl)cc1 was read as DSG3 Ab inh 93.
`O=C(c1cc(-c2cccc(Cl)c2)on1)N1CCc2ccccc2C1` gave DSG3 Ab inh 98, MEP2 TOR yeast 99, CIT2-GFP yeast 166*, AGP1 TOR yeast 68, RPL19A-GFP yeast 105 and LAP4-GFP MLPCN 89.
For COc1ccc(C(=O)COC(=O)CCn2nnc(-c3cccc(O)c3OC)n2)cc1 the results were DSG3 Ab inh 95, MEP2 TOR yeast 102, CIT2-GFP yeast 98, AGP1 TOR yeast 102, RPL19A-GFP yeast 96 and LAP4-GFP MLPCN 95.
N#CC(=C=[N-])c1nc2ccccc2nc1-[n+]1cccc(NC(=O)c2cccs2)c1 was read as DSG3 Ab inh 51*, MEP2 TOR yeast 97, CIT2-GFP yeast 108, AGP1 TOR yeast 103, RPL19A-GFP yeast 102 and LAP4-GFP MLPCN 104.
`COc1ccc(C(=O)NC2CCN(C(=S)Nc3ccccc3C)CC2)cc1` gave DSG3 Ab inh 105, MEP2 TOR yeast 103, CIT2-GFP yeast 100, AGP1 TOR yeast 98, RPL19A-GFP yeast 98 and LAP4-GFP MLPCN 98.
Screening CS(=O)(=O)c1ccc2nc(NC(=O)Nc3ccccc3F)sc2c1 returned DSG3 Ab inh 88*, MEP2 TOR yeast 108, CIT2-GFP yeast 109, AGP1 TOR yeast 95, RPL19A-GFP yeast 102 and LAP4-GFP MLPCN 87.

Screens deposited in PubChem BioAssay by NMMLSC.
